Active and inactive are the calls of the source.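 How the source made its calls: active means viability at or below 10% of carrier control in both of two separate runs; inconclusive means viability at or below 10% in only one of the two runs; inactive means the rest.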

The nature of the assay: SK-BR-3 cell growth inhibitors, pilot screen, 24 h, human (AID 572).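 Further: compound exposure lasted between 18 and 24 h rather than exactly 24 h; 100% = carrier-treated control wells.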 The following applies: SK-BR-3 viability, CellTiter-Glo luminescence, at 10 µM, stronger effect = lower value.
Usually viability stands for a read-out of living cells in per cent, often relative to untreated cells. Take `COCCOC(=O)C1=C(C)Nc2ncnn2C1c1ccc(F)cc1` (stereo not given): the viability was 90% (inactive).

For the molecule `CCC(=O)N[C@@H]1CC(C(C)(C)NC(=O)CC)CC=C1C` (stereo not given in full), the viability is 105% (inactive).

For the molecule `O=C(CCCCCN1C(=O)CCC1=O)NCc1ccccc1`, the viability was 103% (inactive).

For `O=C(Cn1ccc2ccccc2c1=O)NCCC(=O)NC1CCN(Cc2ccccc2)CC1`, the viability was 58% (inactive).

Consider `Cc1ccc(C)c(N2CCN(C(=O)CCCn3c(=S)[nH]c4cc5c(cc4c3=O)OCO5)CC2)c1`, for which the viability is 73.5% (inactive).

Turning to `COC(=O)C1C(=O)c2c([nH]c(C(=O)OCCOC(C)C)c2C)CC1C` (stereo not given), the viability is 100% (inactive).

With `CCOC(=O)c1c(C)[nH]c(C)c1C(=O)COc1ccc(NC(=O)c2ccco2)cc1`, the viability was 88.5% (inactive).

On to `CN1CCCN(C(=O)c2cc(=O)[nH]c3ccccc23)c2nc3ccccc3nc21`, for which the viability was 114% (inactive).

`O=C(Nc1cccnc1)c1ccc2c(c1)C(=O)N(Cc1cccnc1)C2=O`: the viability is 96.5% (inactive).

`CCCCn1c(SCC(=O)Nc2cc(C)on2)nnc1-c1cccnc1`: the viability was 96.5% (inactive).

For the molecule `Nc1nc(-c2ccccc2Br)cs1`, the viability is 91.5% (inactive).

As for `CCOc1ccc(NC(=O)CN(C)S(=O)(=O)c2cccs2)cc1`, the viability is 104% (inactive).

`Cc1sc(NC(=O)CSc2nc(N)n(CC(=O)c3ccccc3)n2)c(C#N)c1C`: the viability is 103% (inactive).

Turning to `CCOC(=O)C1=C(C)Nc2ncnn2C1c1cc(OC)ccc1OC` (stereo not given), the viability is 92.5% (inactive).

For `O=S(=O)(NCc1ccccc1)c1ccc2c(c1)OCCO2`, the viability was 124% (inactive).

With `CC1(C)Cc2c(sc3c2C2=NCCN2C=N3)CO1`, the viability is 111% (inactive).

`Cc1ccccc1CN1CCN(CC(=O)NCc2ccccc2)C1=O`: the viability was 113% (inactive).

`Cc1nc2ccccc2cc1C(=O)NCc1ccco1`: the viability was 130% (inactive).

In the case of `O=C(NCc1cccnc1)C1c2ccccc2C(=O)N1Cc1ccco1` (stereo not given), the viability is 94.5% (inactive).

With `CC(C(=O)N1CCc2ccccc21)N1CCc2ccccc2C1` (stereo not given), the viability was 82% (inactive).

In the case of `Cc1ccc2cc(C#N)c(NCCCNC(=O)C3CCCO3)nc2c1` (stereo not given), the viability was 106% (inactive).

For `Nn1c(SCC(=O)Nc2ccc3c(c2)OCO3)nnc1C1CC1`, the viability is 102% (inactive).

As to `COc1ccc(C2C(C(=O)c3sc(C)nc3C)=C(O)C(=O)N2CCN2CCOCC2)cc1` (stereo not given), the viability was 99% (inactive).

For the molecule `O=C(O)c1cccc(CN2C(=O)SC(Nc3ccccc3)C2=O)c1` (stereo not given), the viability is 110% (inactive).

With `Nc1c(S(=O)(=O)c2cccs2)c2nc3ccccc3nc2n1CC1CCCO1` (stereo not given), the viability was 79.5% (inactive).

Consider `O=C(Nc1ccc(OC(=O)c2ccco2)cc1)c1ccco1`, for which the viability is 96.5% (inactive).

For the molecule `COC(=O)Cn1cnc2c(nnn2-c2ccc(C)cc2)c1=O`, the viability is 86% (inactive).

Regarding `O=C(Nc1nc2c(s1)CCc1ccccc1-2)c1cccs1`, the viability was 102% (inactive).

In the case of `Cc1cccc(OCCCc2c(C)n[nH]c2C)c1`, the viability is 102% (inactive).

As to `O=C(CN1CCC(NC(=O)c2ccc(F)cc2)CC1)NCc1ccccc1F`, the viability was 96.5% (inactive).

In the case of `CCCCc1ccc(NC(=O)c2c(C)noc2C)cc1`, the viability was 105% (inactive).

On to `CC1=Nn2c(nnc2-c2ccccn2)SC1`, for which the viability is 94% (inactive).

Regarding `O=c1oc2ccccc2n1CCn1c2ccccc2c2nc3ccccc3nc21`, the viability is 85% (inactive).

On to `COc1ccc(N2CCN(C(c3cccs3)c3nnnn3C3CCCC3)CC2)cc1` (stereo not given), for which the viability was 90.5% (inactive).

`CCc1ccc2c(CN(CC)Cc3nc4ccccc4c(=O)[nH]3)cc(=O)oc2c1`: the viability was 86% (inactive).

With `COc1ccc(OC)c(N(CC(=O)N2CCN(c3cc(Cl)ccc3C)CC2)S(C)(=O)=O)c1`, the viability was 100% (inactive).

For `COC(=O)c1ccc(COc2ncnc3c(Cl)cc(Cl)cc23)o1`, the viability was 102% (inactive).

For `O=C1CC(c2cccc(Cl)c2)Cc2nc(N3CCN(c4ccccc4)CC3)ncc21` (stereo not given), the viability was 88% (inactive).

With `COc1ccccc1Oc1coc2c(CN3CCN(C)CC3)c(O)ccc2c1=O`, the viability was 102% (inactive).

For `CCOC(=O)Nc1ccc2c(CN3C(=O)NC4(CCCC4)C3=O)cc(=O)oc2c1`, the viability was 89.5% (inactive).

The values are drawn from PubChem BioAssay.
